# Assay results as given in PubChem BioAssay AID1117361 (Southern Research Institute, 2015).
# Screen size: about 3,600 compounds; about 900 (25%) were called active. Only a sample is shown. Potency and affinity values are given separately. Unmarked numbers belong to inactive results. The rule behind the calls is not given here.
# Target: Protein Tat (Human immunodeficiency virus type 1 group M subtype B (isolate HXB2)) (UniProt P04608)
# Test: inhibitors of Tat binding to TAR RNA, dose response, counter-screen for Vif-APOBEC3G degradation inhibitor project, biochemical, fluorescence polarization, FAM-labeled TAR RNA (AID 1117361)
# Conditions: outcome: dose series up to 100 µM unless noted; series mostly up to 100 µM; inhibition: at the top concentration
Compound,outcome,inhibition
COC(=O)COc1ccc(S(=O)(=O)Nc2ccc(C(N)=O)cc2)cc1C,inactive,
COc1ccc(S(=O)(=O)Nc2cc(SCC(=O)O)c(O)c3ccccc23)cc1,,0.33%
CCc1ccc(CCC(=O)Nc2ccc(S(N)(=O)=O)cc2)o1,,17.6%
Cc1onc(-c2ccccc2)c1CNC(=O)C1COc2ccccc2O1 (stereo not drawn),inactive,
CCc1cccc(NC(=O)Cn2ncn3c(cc4ccccc43)c2=O)c1,,8.11%
O=S(=O)(c1ccc(OCc2nc3ccccc3s2)c(Cl)c1)N1CCOCC1,,4.09%
COc1ccc(C(=O)N2CC3(C)CC2CC(C)(C)C3)cc1 (stereo not drawn),,2.03%
Cc1ccc(OCCN2CCCCCC2)c(C)c1,,2.73%
Cc1c(/C=N\NC(=O)c2csc3ccccc23)cnn1C,inactive,
CC1CCCCC1NC(=S)Nc1cccc(S(=O)(=O)N(C)C)c1 (stereo not drawn),inactive,
Cc1cccc(N/C=C/C(=C(C#N)C#N)N(C)C)c1,,16.2%
CN(C)S(=O)(=O)c1ccc(NC(=O)c2cc3ccccc3o2)cc1,inactive,
Cc1cc(SCC(=O)N/N=C/c2ccc(O)c(O)c2O)c(C)cc1Br,,0.33%
CCn1c(C)nc2cc(C(=O)NNC(=O)CCC3CCCCC3)ccc21,inactive,
CCN(CC)S(=O)(=O)c1cccc(NN=c2c(=O)c3ccccc3c2=O)c1,,11.6%
COc1cccc(/C=N/NC(=O)c2cnccn2)c1O,,10.7%
CNC(=O)CN(C)S(=O)(=O)c1ccc(F)cc1,inactive,
C=CCSc1nnc(NC(=O)CSc2nnc(C)s2)s1,inactive,
COc1ccc(C(=O)n2nc(-c3ccccc3)nc2SC)cc1,,5.41%
CCOc1ccc(NC(=O)C2CCCN(S(=O)(=O)c3c(C)n[nH]c3C)C2)cc1 (stereo not drawn),,0.82%
CCCNC(=O)Cn1c2ccccc2c2nc(=O)cc(C)n21,,4.73%
CCOC(=O)c1c(C)[nH]c(C(=O)CSc2nnc(C3CC3)n2N)c1C,,3.38%

Compound,outcome,inhibition
CN(C)S(=O)(=O)N1CCN(c2ccc(Cl)cc2)CC1,inactive,
CCCC(=O)NC(C)C(c1cccs1)N1CCN(C)CC1 (stereo not drawn),,9.69%
Cc1ccc(S(=O)(=O)N(C)c2ccccc2C(=O)N2CCCC2)cc1,,1%
COc1cc(C(=O)NNC(=S)NCc2ccco2)cc(OC)c1OC,,21.4%
COc1ccc(C(=O)NCc2cccnc2)cc1OC,,2.03%
O=C(NCCc1ccccc1)c1ccc2c(c1)N(Cc1ccccc1)C(=O)CS2=O (stereo not drawn),,4.05%
O=C(CCS(=O)(=O)c1cccs1)Nc1ccc(C(=O)NCc2ccccc2)cc1,inactive,
COc1ccc(CCNC(=O)Cn2nnc(-c3cccc(OC)c3OC)n2)cc1OC,,5.46%
CC(C)(C)c1ccc(S(=O)(=O)NCc2ccc(C(=O)NCc3ccccn3)cc2)cc1,inactive,
CCS(=O)(=O)N1CCC(C(=O)NCc2ccccn2)CC1,,5.41%
O=C(Cc1ncn[nH]1)NCCc1ccccc1,,2.7%
O=C(NCc1ccco1)c1ccc2snnc2c1,,6.82%
CC(c1nnc(SCn2nnc3ccccc3c2=O)n1-c1ccc(Cl)cc1)N(C)C (stereo not drawn),,8.11%
COc1cccc(-c2nc(CS(=O)(=O)CC(=O)NC3CC3)c(C)o2)c1,,6.35%
CCOc1ccc(N2CC(C(=O)NCC(=O)Nc3ccc(F)c(F)c3F)CC2=O)cc1 (stereo not drawn),,4.12%
NS(=O)(=O)c1ccc(NC(=O)c2ccccc2C(=O)N2CCCCC2)cc1,,8.11%
CCN(C(=O)CCc1nc(-c2ccccc2F)no1)c1cc(OC)ccc1OC,inactive,
COc1ccccc1NC(=O)COC(=O)c1cc2c(s1)CCC2,,23.1%
CCOC(=O)c1cccc2c(=O)c(C(=O)c3ccc(Cl)cc3)c(C(=O)OC)[nH]c12,,3.3%
C/C(=N\OC(=O)c1ccc(F)cc1)c1sc(-c2ccccc2)nc1C,inactive,
CC1CCc2cc(F)ccc2N1C(=O)C1(C)CC1(Cl)Cl (stereo not drawn),,8.11%
O=C(NCc1ccccn1)c1ccc(Cn2cc(Br)cn2)o1,,29.3%

Compound,outcome,inhibition
C/C(=N\O)C(=O)NCc1ccccn1,,23.2%
O=C(NC1=CC(=O)c2ccccc2C1=O)c1ccccc1,inactive,
Cc1ccc(NC(=O)CNC(=O)COc2ccccc2)nc1,inactive,
COc1ccc2cc(C(=O)N3CCOCC3)sc(=O)c2c1OC,,10.2%
COc1ccc(/C=C(/NC(C)=O)C(=O)O)cc1,,0.68%
COc1ccccc1/C=C/C=C1N=C(/C=C/c2ccc(Cl)cc2)OC/1=O,inactive,
COc1ccc(OC)c(/C(O)=C/C(=O)C(=O)Nc2ccccc2OC)c1,,16.2%
COc1ccc(/C=C/C(=O)NC(=S)Nc2ccccn2)cc1,inactive,
CN1C(=O)CC(N2CCN(C(=O)c3ccccc3)CC2)C1=O (stereo not drawn),,6.76%
Cc1cc(-n2ccnc2)n2c(nc3ccccc32)c1C#N,,15%
COc1cc(-n2cnnn2)ccc1S(=O)(=O)N1CCOCC1,,3.01%
CCCn1c(=O)c(-c2ccccc2)c(O)c2ccccc21,,12.8%
O=C1c2ccccc2S(=O)(=O)N1CC(O)COc1ccc(Br)cc1 (stereo not drawn),inactive,
CCOC(=O)C1C(c2ccc(O)c(OCC)c2)NC(=S)NC1(O)C(F)(F)F (stereo not drawn),inactive,
CS(=O)(=O)c1ccc(Cl)c(NC(=O)COC(=O)COc2ccc3c(c2)CCC3)c1,inactive,
COc1ccc(CNC(=O)CN(CC2CCCO2)C(=O)CNS(=O)(=O)c2ccc(C)cc2)cc1 (stereo not drawn),inactive,
COc1ccc(OC)c(NC(=O)c2[nH]c(C)c(C(C)=O)c2C)c1,,29.1%
COc1cccc(CNC(=O)Cn2c(=O)oc3ccccc32)c1OC,inactive,
COc1ccc(OC)c(/C(O)=C/C(=O)C(=O)Nc2cc(C)ccc2OC)c1,,1.35%
COc1ccc(CC(=O)OCc2cc3ccc(C)cc3[nH]c2=O)cc1,,12.8%
N=c1sccn1CC(=O)Nc1ccc2c(c1)CCC2,inactive,
COc1ccc(OC)c(C2C(C(=O)c3cc4ccccc4o3)=C(O)C(=O)N2c2cc(C)on2)c1 (stereo not drawn),,18.4%

Compound,outcome,inhibition
CCC(C)NC(=S)NNC(=O)c1ccc(C(C)(C)C)cc1 (stereo not drawn),,13.7%
Cc1cc2c(=Cc3ccc(N(C)C)cc3)c3ccccc3n2[n+]1C,,10.3%
COc1cccc(C=Nc2cc(C(C)C)c(O)cc2C)c1O,inactive,
Oc1cccc(/C=N/NC(=S)NCCN2CCOCC2)c1O,inactive,
COc1cccc(CC(NC(C)=O)C(=O)NC2CCN(S(=O)(=O)c3ccc4ccccc4c3)CC2)c1 (stereo not drawn),,4.73%
COc1ccccc1N1CCN(CC(O)COCCOc2ccc(Br)cc2)CC1 (stereo not drawn),,6.6%
CC(=O)Nc1ccc(C(=O)Nc2cccc(-c3cnc4ccccc4n3)c2)cc1,,9.9%
CC(=O)Nc1ccc(N/C=C/C(=O)C(C)(C)C)cc1,,3.38%
Cc1ccc(NC(=O)c2ccc(Cl)c(N3C(=O)C=CC3=O)c2)cc1,,8.87%
Cc1cc(C)c(C)c(OCCCOc2cccc3cccnc23)c1,inactive,
Cc1nnc(SCC(=O)N2CCN(c3ccccc3)CC2)n1C1CC1,inactive,
COC(=O)c1sccc1NC(=O)c1cc(-c2ccc(C)cc2C)nc2ccccc12,,3.41%
COc1ccc(/C=N/NC(=O)c2ccc3ccccc3c2)cc1OS(=O)(=O)c1ccc(NC(C)=O)cc1,,4.05%
Cc1ccc(C(=O)N/C(=C/c2cccnc2)C(=O)NCc2ccco2)cc1,inactive,
O=C(CNC(=O)/C(=C\c1ccccc1)NC(=O)c1ccc(Br)cc1)OCc1ccccc1,,3.41%
O=C(NCC1CCCO1)c1ccc(CS(=O)(=O)Cc2ccc(F)cc2)o1 (stereo not drawn),,2.03%
Cc1cc(C(F)(F)F)n2nc(C(=O)O)c(Cl)c2n1,,1.35%
O=C1NC(=Nc2ccc(F)cc2)SC1Cc1ccc(F)cc1 (stereo not drawn),inactive,
O=C(O)c1ccc(S(=O)(=O)c2ccc([N+](=O)[O-])cc2[N+](=O)[O-])cc1,inactive,
COc1ccc(NC(=O)/C(C#N)=C\c2cc(C)n(-c3ccc(Oc4ccc([N+](=O)[O-])cn4)cc3)c2C)cc1,inactive,
CCCN(CCC)S(=O)(=O)c1cc(Br)cc2c1N(C(=O)CC)CC2,,4.05%
O=C1CCCC(NCCCCCCNC2=C([N+](=O)[O-])C(=O)CCC2)=C1[N+](=O)[O-],inactive,

Compound,outcome,inhibition
CC(NCCO)C(=O)C12CC3CC(CC(C3)C1)C2 (stereo not drawn),,2.03%
CN(C)S(=O)(=O)N1CCC(CCCC2CCN(S(=O)(=O)N(C)C)CC2)CC1,inactive,
CN1CCN(c2nc(-c3cccnc3)nc3ccccc23)CC1,,6.08%
C[C@@H]1NC(=O)[C@H](CCC(N)=O)NC(=O)c2cc([N+](=O)[O-])cc(I)c2NCCC[C@@H](C(N)=O)NC1=O,inactive,
O=C(COC(=O)c1cc(=O)[nH]c2ccccc12)Nc1cccc(S(=O)(=O)N2CCOCC2)c1,inactive,
CN(Cc1ccccc1)C(=O)c1cccc(N2C(=O)NC3CC2(C)Oc2ccccc23)c1 (stereo not drawn),,1.36%
CCCCCCn1c(SCC(=O)Nc2cc(C)on2)nc2ccccc2c1=O,,1.35%
NC(=O)c1ccc(NC(=O)CSc2nc3ccccc3c(=O)n2CCCN2CCOCC2)cc1,,3.3%
Cc1sc(-c2ccccn2)nc1OC(=O)c1cccc(Cl)c1Cl,,1.35%
CCCS(=O)(=O)N1CCCC(C(=O)NCCCOC(C)C)C1 (stereo not drawn),,5.41%
CC(C)C(=O)Nc1nnc(Sc2ccc(N(C)C)cc2)s1,,22.3%
O=S(=O)(c1ccccc1)N1CCN(S(=O)(=O)N2CCCCC2)CC1,,2.05%
COc1cc(C(=O)OCC(=O)N2CCCC2)cc(OC)c1OC,,2.03%
Cc1ccccc1NC(=O)Cc1nc(COC(=O)Cc2ccccc2F)cs1,inactive,
COc1ccc(S(=O)(=O)NNC(=O)c2sccc2-n2cccc2)cc1,inactive,
COC(=O)CC1Oc2ccccc2N(Cc2ccccc2)C1=O (stereo not drawn),,6.08%
CCOC(=O)C1(Cc2ccc(OC)cc2)CCN(C(=O)c2cccc3nccnc23)CC1,inactive,
O=C(Nc1cccc(C(F)(F)F)c1)c1cc(S(=O)(=O)N2CCCCC2)ccc1N1CCOCC1,inactive,
O=C(CN1CCN(S(=O)(=O)c2ccc(F)cc2)CC1)Nc1cc(C(F)(F)F)ccc1Cl,,2.05%
Cc1cccc(Cc2nnc(CCC(=O)N(C)C3CCOC3)o2)c1 (stereo not drawn),inactive,
